# Counter-ions that a name gives are not always drawn.
# Test system: MOLM14
# Test: cell viability relative to vehicle control; higher = less cytotoxic
# Settings: 10 µM; SRSF2 genotype: SRSF2 P95H/wt
# Outline: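 Screening covered the Selleck bioactive, kinase and epigenetic probe libraries, less identity-inconsistent compounds, on CRISPR-edited mutant clones and isogenic wild-type clones of four leukaemia lines. Cells, at 2000 per well in 50 µL medium, received a single 10 µM acoustically dispensed dose. After 48 h the supernatant was removed and CellTiter-Glo luminescence was read. Viability was analysed in Genedata Screener as percent of the on-plate vehicle control.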
row,Structure (SMILES),cell viability
1,Oc1ccc(OCc2ccccc2)cc1 [Monobenzone (Benoquin)],27.1%
2,CNCCCC12CCC(c3ccccc31)c1ccccc12 [Maprotiline hydrochloride],64.4%
3,O=C(O)[C@H]1O[C@@H](Oc2cc3oc(-c4ccc(O)cc4)cc(=O)c3c(O)c2O)[C@H](O)[C@@H](O)[C@@H]1O [Scutellarin],102%
4,Cn1nnc(-c2ccc(-c3ccc(N4C[C@H](COP(=O)(O)O)OC4=O)cc3F)cn2)n1 [Tedizolid Phosphate],91.8%
5,Cc1onc(-c2c(F)cccc2Cl)c1C(=O)N[C@@H]1C(=O)N2[C@@H]1SC(C)(C)[C@@H]2C(=O)O [Flucloxacillin sodium],95.6%
6,CC(=O)Nc1ccccc1 [Acetanilide (Antifebrin)],96.4%
7,CCOC(=O)c1c(C)n(C)c2ccc(O)cc12 [Mecarbinate],116%
8,CC#CC(=O)N1CCC[C@H]1c1nc(-c2ccc(C(=O)Nc3ccccn3)cc2)c2c(N)nccn12 [Acalabrutinib (ACP-196)],95.4%
9,CN/C(=N\CCSCc1nc[nH]c1C)NC#N [Cimetidine (Tagamet)],101%
10,CCCC1O[C@@H]2C[C@H]3[C@@H]4CCC5=CC(=O)C=C[C@]5(C)[C@H]4[C@@H](O)C[C@]3(C)[C@]2(C(=O)CO)O1 (stereo partly specified) [Budesonide],86.1%
11,CO/N=C1\C[C@]2(C[C@@H]3C[C@@H](C/C=C(\C)C[C@@H](C)/C=C/C=C4\CO[C@@H]5[C@H](O)C(C)=C[C@@H](C(=O)O3)[C@]45O)O2)O[C@H](/C(C)=C/C(C)C)[C@H]1C [Moxidectin],46.9%
12,CCOc1ccc2ccccc2c1C(=O)N[C@@H]1C(=O)N2[C@@H]1SC(C)(C)[C@@H]2C(=O)O [Nafcillin Sodium],101%
13,C[C@@H](O)[C@H]1C(=O)N2C(C(=O)O)=C(S[C@@H]3CN[C@H](CNS(N)(=O)=O)C3)[C@H](C)[C@H]12 [Doripenem Hydrate],103%
14,NC(=O)c1ccc(-c2nc(-c3ccc4c(c3)OCCO4)c(-c3ccccn3)[nH]2)cc1,97.5%
15,O=C1CCc2c(ccc3ccccc23)O1 [Splitomicin],98.7%
16,Cc1nc(-c2cn3c(n2)-c2ccc(-c4cnn(C(C)(C)C(N)=O)c4)cc2OCC3)n(C(C)C)n1,32.3%

row,Structure (SMILES),cell viability
1,CN(CCOc1ccc(NS(C)(=O)=O)cc1)CCc1ccc(NS(C)(=O)=O)cc1 [Dofetilide (Tikosyn)],95.8%
2,COC1CCN(C(=O)c2cc(Cc3n[nH]c(=O)c4ccccc34)ccc2F)CC1,57.9%
3,Cc1[nH]c(=O)c(C#N)cc1-c1ccncc1 [Milrinone (Primacor)],98.8%
4,CC(C)C[C@H](NC(=O)[C@@H](NC(=O)c1cccc(-c2ccccc2)n1)[C@@H](C)O)B(O)O,0.49%
5,CC(C)(C#N)c1cc(Cn2cncn2)cc(C(C)(C)C#N)c1 [Anastrozole],103%
6,CC(ONC(=O)c1cc(C(F)(F)F)cc(C(F)(F)F)c1)C(=O)Nc1ccc(Cl)cc1 (stereo unspecified),88.7%
7,CS(=O)(=O)Nc1cc2occ(NC=O)c(=O)c2cc1Oc1ccccc1 [Iguratimod],99.1%
8,CC1(C)CC[C@]2(C(=O)O)[C@H](O)C[C@]3(C)C(=CC[C@@H]4[C@@]5(C)CC[C@H](O)[C@@](C)(C=O)[C@@H]5CC[C@]43C)[C@@H]2C1 [Quillaic acid],84.6%
9,C[C@@H]1O[C@@H](O[C@H]2[C@H](O[C@H]3CC[C@@]4(C)[C@@H](CC[C@]5(C)[C@@H]4CC=C4[C@@H]6CC(C)(C)CC[C@]6(C(=O)O)CC[C@]45C)[C@]3(C)CO)OC[C@H](O[C@@H]3O[C@H](CO)[C@@H](O)[C@H](O)[C@H]3O)[C@@H]2O)[C@H](O)[C@H](O)[C@H]1O [Pulsatilla saponin D],0.5%
10,C=C1CCC[C@]2(C)C=C3OC(=O)C(C)=C3C[C@@H]12 [Atractylenolide I],103%
11,C#CCN[C@@H]1CCc2ccccc21 [Rasagiline mesylate],99.4%
12,CN1CC[C@H](c2c(O)cc(O)c3c(=O)cc(-c4ccccc4Cl)oc23)[C@H](O)C1 [Flavopiridol (Alvocidib)],3.1%
13,O=C(O)[C@H]1CSC(c2nc3ccc(O)cc3s2)=N1 [D-Luciferin],85.8%
14,CCCCCCOC(=O)c1cc(=O)c(O)c2c(O)c(O)c(OC)cc2c1,61.5%
15,CC1(C)OC(=O)C=C[C@]2(C)[C@H]3CC[C@@]4(C)[C@H](c5ccoc5)OC(=O)[C@H]5O[C@]54[C@]3(C)C(=O)C[C@@H]12 [Obacunone],97.4%

# Source: the supplement of paper PMC10981050
